# Cycloheximide cs: counter-screen for Shiga toxin inhibitors: cycloheximide protein synthesis inhibition; cell reporter, cycloheximide protein synthesis inhibition counterscreen; max response, %; hit rate 12% among 300,000; AID 2314; in the data active means max response mostly above about 13%, no sharp cut-off; inactive means mostly below about 14%; further: read at 38.3 µM for the half of the compounds with a filed dose
# Pf growth 48h: inhibits P. falciparum growth in the first generation, 48 h. P. falciparum luciferase growth in erythrocytes, 48 h. Potency, µM (highest dose often 28.7 µM), actives largely listed as inhibitors. hit rate 5.9% among 310,000; active means well fitted inhibition curve with a large enough effect; inconclusive means small, poorly fitted or top-dose-only effect, or another doubt; inactive means no such curve, though single readings can be large or run the other way
#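 Cell-based growth assay: transgenic P. falciparum expressing firefly luciferase, cultured in red cells within RPMI 1640 containing 0.5% w/v Albumax, 24 mM bicarbonate and gentamycin. A drop in luciferase activity indicates inhibition.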
# Shiga toxin inh: inhibitors of Shiga toxin in Vero cells; Vero cells, Shiga toxin protein synthesis inhibition reporter; inhibition, % at 38.7 µM; hit rate 9.2% among 290,000; AID 2315; in the data active means inhibition mostly above about 28%, no sharp cut-off; inactive means mostly below about 43%
# SARS PLP yeast: blocks SARS-CoV papain-like protease in a yeast assay. AID 485353. S. cerevisiae expressing SARS-CoV PLpro, growth rescue. hit rate 0.19% among 330,000. Potency, µM (titrated, usually from 32.9 µM), usual class: activators; further: nearly all actives have a fitted effect of over 55% in size
# NS1 inh: blocks influenza NS1 protein function. Potency, µM (doses to about 46.1 µM). hit rate 0.4% among 270,000; further: actives are rising curves; nearly all actives have a fitted effect of over 50% in size
#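 S. cerevisiae expressing influenza A NS1, grown in glucose, washed, then diluted 1:100 into pH 6.0 -URA galactose medium with 23 nl compound. Growth recovery read as OD600; NS1-free strain serves as control.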
# Pf growth 96h: P. falciparum growth inhibition at 96 hour, primary screen for plastid delayed-death inhibitors. P. falciparum luciferase reporter growth, 96 h. Potency, µM (highest dose often 28.7 µM), usual class: inhibitors. hit rate 6.9% among 320,000. AID 504834; active means well fitted inhibition curve with a large enough effect; inconclusive means small, poorly fitted or top-dose-only effect, or another doubt; inactive means no such curve, though single readings can be large or run the other way
#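 Plates of compound plus infected erythrocytes (2% hematocrit, 0.05% parasitemia final) incubate 96 hours, 37 C, 5% CO2. Detection reagent added; reduced luminescence from the parasites' luciferase reporter flags inhibition.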
# Numbers stand for hits; - = inactive; ? = inconclusive; . = not tested or not shown; ! = not confirmed by another sample. Compounds with a hit are over-represented: about 21% of the library has one in this group of screens. Unless noted, the call rests on the fitted dose curve.
SMILES,Cycloheximide cs,Pf growth 48h,Shiga toxin inh,SARS PLP yeast,NS1 inh,Pf growth 96h
CC(C)(C)NC(=O)C(c1ccncc1)N(C(=O)Cn1nnc(-c2cccs2)n1)C1CCCCC1 (centres undefined),-,9.28µM,-,-,-,-
c1ccc(-c2nnc(-c3ccncc3)nc2-c2ccccc2)cc1,-,?,-,-,-,-
O=C(CN1C(=O)NC2(CCCCCC2)C1=O)c1ccc2c(c1)OCCO2,36.0,-,117.9,-,-,8.28µM
Cc1cccc(-n2ncc3c(NCCCN4CCCC4=O)ncnc32)c1,58.1,-,77.1,-,-,-
Cc1nc(-c2ccccc2)nc(Cl)c1Cl,-,?,-,-,.,-
O=C(Nc1nc2ccccc2s1)c1cc2c(s1)-c1ccccc1OC2,-,.,-,-,-,?
COc1ccc2c(c1)C(c1ccccc1OC)CC(=O)O2 (centres undefined),-,.,-,.,.,.
NC(=O)NCCc1ccccc1,-,-,-,-,-,-
CC(=O)Nc1ccc(NC(=O)CSc2nnc(NC(=O)c3ccc(Br)o3)s2)cc1,-,-,-,-,-,-
Cc1ccc(-c2cn(CCN)c(-c3ccc(Cl)nc3)n2)cc1,.,10µM,.,-,.,-
Cc1ccc(S(=O)(=O)/N=S(\C)CC2CC2(Cl)Cl)cc1 (centres undefined),-,.,-,-,?,-
CCNS(=O)(=O)c1ccc(NC(=S)NCC2CCCO2)cc1 (centres undefined),-,-,-,-,-,?
CCCCCc1cc(=O)oc2c(C(CCN3CCCCC3)c3ccc4c(c3)OCO4)c(OC)cc(OC)c12 (centres undefined),-,10.4µM,-,-,-,4.65µM
CS(=O)(=O)c1ncc(Cl)c(C(=O)Nc2ccc3ccccc3c2)n1,-,-,-,-,-,-
CCOC(=O)C1CCN(C(=O)C(CCSC)NC(=O)c2ccccc2OC)CC1 (centres undefined),.,?,.,-,.,-
Cc1ccc(-c2csc(NC(=O)COC(=O)c3cccc(S(=O)(=O)N4CCOCC4)c3)n2)cc1,22.4,-,130.8,-,-,-
CC1(C)Cc2c(cnn2-c2cccc(F)c2)C(NC(=O)CSc2ccccn2)C1 (centres undefined),-,-,-,-,-,?
Cc1cccc(N(C(=O)c2nsc(Cl)c2Cl)C(C(=O)NC2CCCC2)c2ccc(O)cc2)c1C (centres undefined),-,7.4µM,-,-,?,?
CC1CN(CC(O)COC2CCC(C(C)(C)C)CC2)CC(C)O1 (centres undefined),-,-,-,-,.,?
NCCNC(=O)c1c(NC(=O)c2ccccc2)sc2c1CCCC2,23.8,?,-,-,-,?
COCCNCC(=O)C12CC3CC(CC(C3)C1)C2,-,-,-,-,-,.
NS(=O)(=O)c1ccc(CCNC(=O)CCNS(=O)(=O)c2ccccc2C(F)(F)F)cc1,.,?,.,-,.,-
CN1CCN(CCC(=O)Nc2ccc3c(c2)OCO3)CC1,-,-,-,-,-,?
O=C(CN1C(=O)CC(c2ccccc2)S(=O)(=O)c2ccccc21)N1CCCCC1 (centres undefined),-,-,-,-,.,?
O=C(Cn1c(=O)n(Cc2ccc(F)cc2)c(=O)c2ccccc21)NCC1CCCO1 (centres undefined),-,-,-,-,-,-
SMILES,Cycloheximide cs,Pf growth 48h,Shiga toxin inh,SARS PLP yeast,NS1 inh,Pf growth 96h
Cc1cc(=O)nc2c3ccccc3n(C(C)C(=O)Nc3cc(F)ccc3F)n12 (centres undefined),-,?,-,-,-,10µM
COC(=O)c1cc2occc2n1Cc1nc(-c2ccccc2Cl)oc1C,-,-,-,-,-,11.7µM
COc1cc2c(C(=O)NCc3ccccn3)cn(CC(C)C)c(=O)c2cc1OC,-,-,-,-,?,13µM
O=C(NCc1cccs1)C1CCCN(C(=O)Nc2ccccc2)C1 (centres undefined),-,-,-,-,-,?
Cc1ccc(-n2c(Cl)c(Cl)nc(Cl)c2=O)cc1,-,-,-,-,-,?
CCOP(=O)(OCC)C(Nc1cccc([N+](=O)[O-])c1)c1ccccc1 (centres undefined),-,?,-,-,-,-
Cc1cc(C)c2nc(N(CCCN(C)C)C(=O)c3ccc4c(c3)CCCC4)sc2c1,.,7.4µM,.,-,.,?
CC(C)(C)c1ccc(C(=O)N2CCN(CCNC(=O)C(=O)NCc3ccccc3)CC2)cc1,-,?,-,-,-,?
Cc1ccc(Nc2ncnc(N)n2)cc1C,25.8,-,50.0,-,-,4.15µM
Cc1ccc2c(c1)C(=O)C1(O)CCN(c3ccccc3)C1=N2 (centres undefined),36,.,-,.,.,.
CCCN1CCC(=O)N(CCSc2ccc(NC(C)=O)cc2)CC1,64.4!,-,107.7!,-,-,-
CC1(C)Cc2nc3nc(SCC(=O)NCc4ccccc4)n(-c4ccccc4)c(=O)c3cc2CO1,-,-,-,-,-,?
CCNC(=O)N1c2ccc(OC)cc2C(C)=CC1(C)C,-,-,-,?,-,-
COC1CCCN(C(=O)c2ccc(OC3CCN(S(=O)(=O)N(C)C)CC3)cc2)C1 (centres undefined),-,-,-,.,-,?
Cc1cc(C(=O)N/N=C/c2c[nH]c3ccccc23)cs1,41.8,-,63.9,-,-,-
CCN(CC(=O)Nc1c(F)cccc1F)C(=O)Cn1[nH]c(=O)c2ccccc2c1=O,.,-,.,-,.,-
C[C@H](CO)N1C[C@H](C)[C@@H](CN(C)Cc2ccc(-c3ccccc3)cc2)Oc2c(NC(=O)Nc3ccc(C(F)(F)F)cc3)cccc2C1=O,.,.,.,-,.,.
O=C(NCC(c1ccco1)N1CCN(c2ccccc2)CC1)c1ccc2c(c1)OCO2 (centres undefined),-,-,-,-,.,-
Cc1[nH]c2ccccc2c1/C=N/NC(=O)CCC(=O)Nc1ccccc1,-,-,-,-,-,-
O=S(=O)(NCc1ccccc1)c1cccc2cccnc12,-,-,-,-,-,.
O=C(NCc1ccc2c(c1)OCO2)c1ccc(Br)s1,12,-,-,-,-,-
O=c1[nH]c(=S)[nH]c(O)c1N=Nc1ccc(OC(F)F)cc1,-,-,-,-,.,-
CC1CCCN(C(=O)C2CCN(S(=O)(=O)c3cccc4nsnc34)CC2)C1 (centres undefined),-,-,-,-,-,?
CN(C)C1CCN(C(=O)c2cccc(OC3CCN(S(=O)(=O)N(C)C)CC3)c2)C1 (centres undefined),-,-,-,-,-,?
Cc1cc(NC(=O)c2cccc(F)c2)no1,26,-,-,-,-,-
CCOC(=O)c1[nH]c2c(c1-c1ccccc1)C(=O)CC(c1ccc(OC)c(OC)c1)C2 (centres undefined),15,?,-,-,-,10µM
O=C(Nc1nnc(SCc2ccc(F)cc2)s1)c1cccnc1Cl,17.7,-,-,-,.,-
O=C1c2oc3ccc(Cl)cc3c(=O)c2C(c2ccco2)N1CCN1CCOCC1 (centres undefined),-,8.28µM,-,-,-,?
CCOC(=O)C1CCN(c2nc3cc(OC)ccc3cc2C#N)CC1,-,-,-,-,-,-
COC(=O)CCCC1=CC2=CC(=O)C(C)(OC(=O)c3cccs3)C(=O)C2=CN1CCCCO (centres undefined),-,?,-,-,-,13µM

# Bioassay records: PubChem BioAssay, National Center for Advancing Translational Sciences (NCATS)
